Measurements from PMC4552634, “A New Set of Chemical Starting Points with Plasmodium falciparum Transmission-Blocking Potential for Antimalarial Drug Discovery” (PLoS ONE, 2015).
Read-outs that look alike come from different tables or passages of the source. Out of some 13,000 compounds screened, about 3,200 (25%) showed an effect of 50% or more. Some of the results follow.

Test system: P. falciparum stage V gametocytes
Design: BacTiter-Glo ATP luminescence viability of purified stage V gametocytes in 384-well plates, per cent inhibition versus DMSO
Details: 48 h, 5 µM, inhibitor

| SMILES | % Inhibition [%] | % Inhibition (% Inhibition) [%] |
| --- | --- | --- |
| c1cc(CN2CCN(CCN3CCOCC3)CC2)cc(-c2cccc(-c3nc4ccccc4[nH]3)c2)c1 [TCMDC-133922] | -15.36 | – |
| CN1CCN(c2ccc(CNc3ccc4ncc(-c5ccc(OC(F)(F)F)cc5)n4n3)cc2)CC1 [TCMDC-136689] | -0.7792 | – |
| CC(=O)c1ccc2nc[nH]c(=O)c2c1 [TCMDC-138172] | 115.1 | – |
| Nc1ccc2c(N)c3ccccc3nc2c1 [TCMDC-132034] | 26.54 | – |
| O=C(/C=C/c1ccc(Cl)c(Cl)c1)NC1CCC(CN2CCC(c3cc4ccccc4[nH]3)CC2)CC1 (centres unmarked) [TCMDC-140236] | 9.147 | – |
| CC(=O)N(C)C1CCN(Cc2cccc(-c3ccc(-c4nc5cc(F)ccc5[nH]4)cc3)c2)C1.O=C(O)C(F)(F)F (centres unmarked) [TCMDC-133894] | 26.71 | – |
| COc1cc(C2=NN(S(=O)(=O)c3c(C)cc(C)cc3C)CCCC2)ccc1Cl [TCMDC-136217] | 20.4 | – |
| CCN(CC)CCN(Cc1ccc(-c2ccc(C(F)(F)F)cc2)cc1)C(=O)Cn1c(CCc2cccc(F)c2F)nc(=O)c2cccnc21 [TCMDC-141013] | 97.72 | – |
| CCOC(=O)c1ccc(NC(=O)Nc2cccc(-c3ccc(-c4nc5ccc(F)cc5[nH]4)cc3)c2)cc1 [TCMDC-133267] | -0.2568 | – |
| COC(=O)CNC(c1ccccc1)c1cc(Br)ccc1NC(=O)c1ccccc1Br (stereo not drawn) [TCMDC-124194] | 56.77 | – |
| c1cc(CNC2CCCC2)cc(-c2ccc(CNc3ccc4ncccc4c3)cc2)c1 [TCMDC-140726] | 91.8 | – |
| O=C(Nc1ccccc1C(F)(F)F)Nc1nn(Cc2c(F)cccc2Cl)cc1Br [TCMDC-124365] | -20.4 | – |
| COc1ccc(C(=O)C2CCN(CCCCNC(=O)c3ccc(NC(=O)c4ccc(Cl)cc4)cc3)CC2)c(OC)c1 [TCMDC-138625] | -32.94 | – |
| O=C(/C=C/c1ccc2ccccc2c1)NCCCCCN1CCC(c2c[nH]c3ccccc23)CC1 [TCMDC-139206] | 99.19 | – |
| NC(N)=NN=Cc1ccc2c(ccc3ccccc32)c1 [TCMDC-137912] | 86.91 | – |
| Cc1[nH]c(C)c(-c2ccc(OCc3cc(C(F)(F)F)cc(C(F)(F)F)c3)nc2)c(=O)c1Cl [TCMDC-135814] | 52.24 | – |
| O=C(Nc1ccc([N+](=O)[O-])cc1)Nc1cc(OCC(F)(F)F)cc(OCC(F)(F)F)c1 [TCMDC-124533] | 87.27 | – |
| Fc1ccccc1-c1cc(Nc2ccncc2)nc(-c2cccnc2)n1 [TCMDC-125415] | 17.65 | – |
| O=C(NCc1cccc(C(F)(F)F)c1)C(c1cc2ccccc2o1)N1CCN(C(c2ccccc2)c2ccccc2)CC1 (stereo not drawn) [TCMDC-141008] | 8.041 | – |
| O=C(Cc1ccc(NC(=O)c2ccc(O)c(-c3ccc(Cl)c(Cl)c3)c2)cc1)NCCN1CCOCC1 [TCMDC-140853] | -3.124 | – |
| Cc1cc(Cl)ccc1OC(C)C(=O)N1CCc2ccccc21 (centres unmarked) [TCMDC-123620] | -14.46 | – |
| CC(C)NCc1ccc(-c2ccc(NC(=O)c3cccc(Cl)c3)cc2)cc1 [TCMDC-132592] | 87.86 | – |
| CCc1ccc(C(=O)NC(=O)c2ccccc2O)cc1 [TCMDC-123479] | 19.58 | – |

| SMILES | % Inhibition [%] | % Inhibition (% Inhibition) [%] |
| --- | --- | --- |
| Cc1cc(N[C@@H](Cc2ccccc2)C(=O)NC2CCCC2)nc(Nc2ccccc2)n1 [TCMDC-134856] | 16.45 | – |
| CC(=O)c1cccc2[nH]c(C(=O)NC3CCC(CCN4CCc5ccc(C#N)cc5C4)CC3)cc12 (centres unmarked) [TCMDC-139218] | 4.712 | – |
| O=C(Nc1cccc(-c2nn3ccccc3c2-c2ccnc(Nc3ccccc3)n2)c1)c1c(F)cccc1F [TCMDC-135526] | -37.81 | – |
| COc1ccccc1N1CCN(c2cccc3c2nc(-c2cncc(C#N)c2)n3CCNCc2ccccc2)CC1 [TCMDC-133412] | -37.42 | – |
| Cc1cc(Nc2ccc(Oc3ccc(Cl)cc3)cc2)nc(N)n1 [TCMDC-138073] | -5.729 | – |
| CCc1ccc(C2CCN(CCCCNC(=O)c3ccc(-c4ccc(C(F)(F)F)cc4)cc3)CC2)c(OCCO)c1 [TCMDC-138761] | 105.9 | – |
| COc1ccc(C(=O)COc2cccc(/C=C/C(=O)O)c2)cc1OC [TCMDC-137318] | -6.983 | – |
| Cc1cccc2nc(-c3cccc(-c4cccc(CNCCN5CCNCC5)c4)c3)[nH]c12 [TCMDC-132873] | 108 | – |
| COc1ccc2nccc(N3CCC(NCCNS(=O)(=O)c4ccc5c(c4)NC(=O)CS5)C3)c2n1 (stereo not drawn) [TCMDC-134527] | -17.46 | – |
| CCCCOc1c(CNCCCCCCNCc2ccc3ccccc3c2OCCCC)ccc2ccccc12 [TCMDC-137975] | 107.4 | – |
| Cc1cccc(C(=O)Nc2ccnc(N(C)CCCN(C)Cc3cccc(C#N)c3)c2)c1 [TCMDC-134968] | 26.78 | – |
| O=C(Nc1ccc(S(=O)(=O)N2CCCCC2)cc1)c1cc(-c2ccccc2O)n[nH]1 [TCMDC-124310] | -14.76 | – |
| CCOC(=O)c1ccc(NC(=O)N[C@@H](Cc2ccccc2)C(=O)NC2CCN(Cc3ccc(OCCCN(C)C)cc3)C2)cc1 (stereo partly drawn) [TCMDC-140501] | 106.4 | – |
| CC(NC(=O)c1ccc(O)c(-c2ccc(Cl)c(Cl)c2)c1)C(=O)NCCN1CCCCC1 (stereo not drawn) [TCMDC-140857] | 27.12 | – |
| COC(=O)/C=C/c1ccc(CC(C)NCC(O)c2cccc(C(F)(F)F)c2)cc1 (centres unmarked) [TCMDC-131448] | – | -0.1444 |
| O=C(Nc1ccc2c(c1)CN(Cc1ccc(N3CCCC3)o1)CCC2)c1ccoc1 [TCMDC-134723] | -9.381 | – |
| COC(=O)[C@@H](NC(=O)[C@H](CC(C)C)Nc1ccc(C#N)c2ccccc12)c1ccc(O)cc1 [TCMDC-136622] | 62.67 | – |
| COc1ccc2nccc([C@@H](O)CN3CCC(NCc4cc5cccc(O)c5c(=O)[nH]4)CC3)c2c1 [TCMDC-141223] | 13.37 | – |
| COc1ccc(C(=C(C)CC(C)C(=O)O)c2ccccc2)cc1 (stereo not drawn) [TCMDC-131745] | -8.546 | – |
| CC(CNCc1cn(Cc2cc(Br)cc(Br)c2)c2ccccc12)CNc1cc(=O)c2ccccc2[nH]1 (centres unmarked) [TCMDC-140681] | 91.88 | – |
| COc1cc(CS(C)(=O)=O)ccc1Nc1nccc(-c2c(-c3cccc(NC(=O)c4c(F)cccc4F)c3)nn3ccccc23)n1 [TCMDC-135792] | -6.854 | – |
| COc1cc2c(cc1OC)CN(CCc1ccc(NC(=O)c3cc4cc(OC(F)(F)F)ccc4[nH]3)cc1)CC2 [TCMDC-138250] | 36.42 | – |
| COc1ccc2nc(C)cc(NN=Cc3cc(C)ccc3O)c2c1 [TCMDC-124232] | 86.79 | – |

| SMILES | % Inhibition [%] | % Inhibition (% Inhibition) [%] |
| --- | --- | --- |
| COc1ccc2nccc([C@@H](O)CN3CCC(NCc4cc5c(F)ccc(F)c5[nH]4)CC3)c2n1 [TCMDC-140749] | 33.6 | – |
| COc1cccc(C=Cc2nc(=O)c3ccccc3o2)c1OC [TCMDC-124577] | 34.84 | – |
| c1cn(-c2ccc(CNc3nccc(Nc4ccc(OCCN5CCOCC5)cc4)n3)cc2)cn1 [TCMDC-134665] | 13.33 | – |
| N#Cc1ccc(NC(=O)NC2CCN(CCCCCNC(=O)/C=C/c3ccc(Cl)c(Cl)c3)CC2)cc1 [TCMDC-135705] | -23.68 | – |
| N#Cc1ccc2c(c1)CCN(CCC1CCC(NC(=O)/C=C/c3ccc(Cl)c(Cl)c3)CC1)CC2 (centres unmarked) [TCMDC-139792] | -12.21 | – |
| COc1cc(CNC[C@@H](O)[C@H](Cc2ccccc2)NC(=O)c2cc(C3CCCC3)cc(N3CCCS3(=O)=O)c2)cc(OC)c1 [TCMDC-134560] | 26.15 | – |
| N=C(N)c1cccc(-c2cc(-c3cccc(C(=N)N)c3)on2)c1 [TCMDC-137789] | 11.2 | – |
| N=C(N)c1ccc(C(=O)Nc2cccc(C(=N)N)c2)cc1 [TCMDC-137804] | 7.039 | – |
| CCCC1(NC[C@@H](O)[C@H](Cc2ccccc2)NC(=O)c2cc(NCC)cc(N3CCCCS3(=O)=O)c2)CCC1 [TCMDC-135374] | 23.04 | – |
| COc1ccc(Oc2ccc(Nc3ccnc4ccc(C(F)(F)F)cc34)cc2)cc1OC [TCMDC-138310] | -11.17 | – |
| CC[C@H](C)CNC(=O)c1cncc(-c2cccc(CN3CCC(N4CCCC4)CC3)c2)c1 [TCMDC-134226] | 16.8 | – |
| COc1ccc(NC(=O)CCNc2cc(C)nc(Nc3ccccc3)n2)cc1 [TCMDC-134731] | 16.78 | – |
| CNC(=O)c1ccc2[nH]cc(C3CCN(CC4CCC(NC(=O)/C=C/c5ccc(Cl)c(Cl)c5)CC4)CC3)c2c1 (centres unmarked) [TCMDC-139979] | 15.16 | – |
| Cn1nc(C(F)(F)F)cc1-c1ccc(C(=O)NC2CCC(CN3CCC(c4c[nH]c5ccccc45)CC3)CC2)s1 (centres unmarked) [TCMDC-140355] | 118.2 | – |
| COc1ccc(Nc2nccc(-c3ccc(NC(=O)c4cc5cc(F)ccc5[nH]4)cc3)n2)cc1 [TCMDC-133306] | 23.43 | – |
| CCCCc1cc(NCc2ccncc2)nc(Nc2ccc(OC)cc2)n1 [TCMDC-134010] | -13.59 | – |
| ON=C1CCc2cc(-c3nc(-c4ccc(OCCN5CCCCC5)cc4)[nH]c3-c3ccncc3)ccc21 [TCMDC-141174] | 1.604 | – |
| CS(=O)(=O)CCNCc1cccc(-c2ccc3c(Nc4ccc(Oc5ccccc5)cc4)ccnc3c2)c1 [TCMDC-138477] | 27.24 | – |
| COc1ccccc1N1CCN(CCCCNC(=O)c2ccc(NC(=O)c3ccc(C(F)(F)F)cc3)cc2)CC1 [TCMDC-138110] | -20.18 | – |
| O=C(Nc1ccc(C(F)(F)F)cc1)NC1CCN(CCCCCNC(=O)C2CC2c2ccc(Cl)c(Cl)c2)CC1 (stereo not drawn) [TCMDC-136256] | 4.226 | – |
| Fc1ccc2nc(-c3ccc(-c4ccc(CN5CCN(CCN6CCOCC6)CC5)cc4)s3)[nH]c2c1 [TCMDC-133935] | 8.438 | – |
| CN1CCC(Oc2ccc(CN3CC[C@H](NC(=O)c4ccc(Cl)c(F)c4)C3)c3ccccc23)C1 (some centres unmarked) [TCMDC-135274] | 60.57 | – |
